ROC1-CUL1 inh = blocks human RBX1-Cullin-1 di-ubiquitin formation. P62877+Q13616. in vitro K48 di-Ub FRET, acceptor:donor ratio, 45 min. inhibition, % at 10 µM. 140,000 compounds, 0.6% hits; in the data active = inhibition above about 25%
Hits are given with their value; – = inactive. This excerpt belongs to a sample that is enriched for hits.

SMILES	ROC1-CUL1 inh
Cc1ccc(C)c(NC(=O)c2sc3nc4c(c(-c5ccco5)c3c2N)CCCC4)c1	–
Cc1cccc(OCCN2C(=O)COc3ccc(Cl)cc32)c1	–
O=C(O)c1cccc(N=C2C(=O)c3ccccc3C(=O)C2N2CCOCC2)c1 (centres undefined)	54.4
COC(=O)Nc1ccc(S(=O)(=O)Nc2ccccn2)cc1	–
N#Cc1ccc(-c2ccc3c(c2)OCO3)nc1SCC(=O)Nc1nnc(SCc2ccccc2)s1	–
O=C1NC(=Nc2ccc(Br)cc2)S/C1=C\c1ccccc1O	–
O=C1c2ccccc2C(=O)C1(O)O	46
O=C1NC(=O)C(=Cc2cc(Br)c(I)o2)C(=O)N1	80
O=C1NN(c2ccc(F)cc2)C(=O)/C1=C/c1ccccc1O	–
Cc1[nH]n(-c2ccccc2)c(=O)c1C(c1ccccc1O)c1c(C)[nH]n(-c2ccccc2)c1=O	–
NN1C(=O)/C(=C/c2ccc(-c3cccc(Cl)c3)o2)SC1=S	–
CCOC(=O)c1c(C)sc(-c2c(-c3cccc(Cl)c3)[nH]c3c2c(=O)n(C)c(=O)n3C)c1O	45
Cc1[nH]n(-c2ccccc2)c(=O)c1C(c1ccc(OCc2ccc(F)cc2)cc1)c1c(C)[nH]n(-c2ccccc2)c1=O	–
CN=C1CC=CC=C(C(=O)/C=C/c2c(Cl)cccc2Cl)C1=O	–
CC(=O)N1CCC(Oc2ccc(Cl)cc2C(=O)NC2CCCCC2)CC1	–
CCOc1cc(C(c2c(C)[nH]n(-c3ccccc3)c2=O)c2c(C)[nH]n(-c3ccccc3)c2=O)ccc1OCc1ccc(Cl)cc1	–
COc1cccc2c1Oc1nc(-c3ccccc3)nc(SCC(=O)Nc3ccccc3)c1C2	–
CC(=O)Oc1cccc(/C=C2/C(=O)NN(c3ccc(C)c(C)c3)C2=O)c1	–
Cn1cccc1/C=C1\C(=O)NC(=S)N(c2ccccc2F)C1=O	95
O=C1NC(=S)NC(=O)C1=Cc1c(OCc2ccc(Br)cc2)ccc2ccccc12	58
CCC(CC)C(=O)N1c2ccccc2C(C)(c2ccccc2)CC1(C)C (centres undefined)	28
CC(C)(C)c1ccc(C(=O)Oc2ccc3c(-c4ccccc4C(=O)O)c4ccc(=O)cc-4oc3c2)cc1	33.4
CCc1ccccc1-n1c(C)cc(/C=C2\C(=O)NC(=O)N(c3cccc(C)c3)C2=O)c1C	–
COC(=O)c1csc([N+](=O)[O-])c1SCc1ccccc1	–
CCc1ccc(S(=O)(=O)N(C)C2CCCCC2)cc1	–
SMILES	ROC1-CUL1 inh
CCn1c(SCC(=O)Nc2ccccc2F)nc2c1c(=O)n(C)c(=O)n2C	–
CCc1nnc(NC(=O)CCSCCC(=O)Nc2nnc(CC)s2)s1	37.1
O=C(Nc1ccc(Br)c2cccnc12)c1cc(F)c(F)cc1Cl	–
COc1ccc2ccc3c4ccccc4c(OC)cc3c2c1	–
C=CCN1C(=O)C(C#N)=C(C)/C(=C\c2ccc(-c3ccc(Cl)c(C(=O)OC(C)C)c3)o2)C1=O	–
CCc1cccc(C)c1-n1c(C)cc(/C=C2\C(=O)NC(=S)N(c3ccccc3F)C2=O)c1C	–
CCOc1ccc(C2C(C(=O)c3cc4ccccc4o3)C(=O)C(=O)N2c2nnc(SCc3ccccc3F)s2)cc1OC (centres undefined)	–
CCCCOC(=O)c1ccc(NC(=O)COc2c(C)cc(C)cc2C)cc1	–
CCc1ccc(N2NC(=O)/C(=C\c3cccs3)C2=O)cc1	–
COc1cccc(/C=C2/C(=O)NN(c3ccc(C)cc3)C2=O)c1	–
CC1(C)OC(=O)C(=Cc2ccc(Nc3cc(C(F)(F)F)cc(C(F)(F)F)c3)o2)C(=O)O1	87.9
CCc1nc(N)nc(N)c1CC1CCCCC1	–
CCOc1ccc(C(=O)Nc2nnc(SCC3=Nc4ccc(C)cc4C(=O)C3)s2)cc1	–
CC1(C)C2=CC(=O)C(Sc3cc(Cl)c(Cl)cc3Cl)C(=O)N2c2ccccc21 (centres undefined)	–
O=C1NN(c2ccc(I)cc2)C(=O)/C1=C/c1ccc(Cl)cc1	59
O=C1NN(c2ccccc2)C(=O)/C1=C/c1cc(Cl)ccc1OCCCOc1ccccc1	–
N#CC1C(=N)Oc2n[nH]c(-c3cccc4ccccc34)c2C1c1ccccc1F (centres undefined)	–
OCCN1CCN(C2Cc3cc(Cl)ccc3Sc3cc(Cl)ccc32)CC1 (centres undefined)	–
C[N+]1(c2cccc(C(F)(F)F)c2)CCC(N)=N1 (centres undefined)	–
COC(=O)c1ccccc1NC(=O)COc1ccc(C2CCCCC2)cc1	–
OC1c2ccccc2CSc2sccc21 (centres undefined)	49.2
O=C(N/N=C/c1ccccc1[N+](=O)[O-])C1COc2cc3ccccc3cc2O1 (centres undefined)	–
COc1ccc(C2C3=C(N=c4s/c(=C/c5cccc(OC)c5O)c(=O)n42)c2ccccc2CC3)cc1 (centres undefined)	–
COc1ccc(C2C3=C(N=c4s/c(=C/c5ccc(C(C)C)cc5)c(=O)n42)c2ccccc2CC3)cc1 (centres undefined)	–
COc1cc(OC)cc(N2C(=O)CSC23C(=O)Nc2ccccc23)c1 (centres undefined)	–
SMILES	ROC1-CUL1 inh
Cn1c(SCC(=O)N/N=C/c2cccnc2)nc2ccccc21	–
OCc1ccc(CN2CCCC(Nc3ccc4c(c3)OCO4)C2)o1 (centres undefined)	–
Nc1c(Cl)cc2nn(-c3ccccc3)nc2c1Br	31.2
Cc1ccccc1CCC1CCCN(C(=O)c2cscn2)C1 (centres undefined)	–
Nc1ccc(S(=O)(=O)Nc2ccc(Cl)c(Cl)c2)cc1	–
O=C1OC2(CCCCC2)OC(=O)C1=Cc1cn(Cc2ccccc2Cl)c2ccccc12	–
Cc1cc(/C=C2/C(=O)NC(=S)N(c3ccc(F)cc3)C2=O)c(C)n1-c1ccc(O)cc1	–
CCc1ccccc1NC(=O)c1ccccc1	–
Cc1ccc(-n2c(Cc3ccccc3)nnc2SCC(=O)Nc2ccc(Cl)cc2)cc1	–
CN=C1CC=CC=C(C(=O)/C=C/c2cc(C)ccc2C)C1=O	–
CC(C)c1ccc(/C=C/C(=O)NCc2ccc3c(c2)OCO3)cc1	–
COC(=O)c1sccc1NC(=O)C1CCCO1 (centres undefined)	–
C=CCN1C(=O)S/C(=C/c2ccc(-c3cc(C(=O)O)ccc3C)o2)C1=O	–
Cc1ccc(/C=C2/SC(=O)N(CC(=O)Nc3ccccc3C)C2=O)s1	–
COCCn1cnc2cc(NC(=O)C3CCCCC3)cc(C(=O)NCC3OCCc4ccccc43)c21 (centres undefined)	–
COC(=O)c1cccc(-c2ccc(/C=C3\C(=O)N(c4cccc(C(=O)O)c4)N=C3C(F)(F)F)o2)c1	95.2
Cc1[nH]n(-c2ccccc2)c(=O)c1C(c1ccc(-c2ccc(Br)cc2)o1)c1c(C)[nH]n(-c2ccccc2)c1=O	–
CCN1C(=O)C(=Cc2ccccc2OC)C(=O)N(CC)C1=S	–
COC(=O)Nc1ccc2n(cc[n+]2C)c1	–
Cc1cc(C)cc(-c2nnc3sc(C(F)(F)F)nn23)c1	–
CC1(C)COC(c2ccc([N+](=O)[O-])cc2)N1 (centres undefined)	–
CCOc1cc(C2C(C(=O)c3cc4ccccc4o3)C(=O)C(=O)N2c2nnc(SCc3cccc4ccccc34)s2)ccc1O (centres undefined)	–
